Results on 50 compounds are retold here after PubChem BioAssay AID588342 (National Center for Advancing Translational Sciences (NCATS), 2011).

SMILES strings stand for the structures. In all, about 360,000 compounds went through this assay and about 25,000 (6.9%) were called active. Inconclusive results (about 9%) are left out. The call rests on the fitted dose curve; in most records, active means well fitted inhibition curve with a large enough effect; inconclusive means small, poorly fitted or top-dose-only effect; inactive means flat fitted curve, though single readings scatter. Shown is part of a subset that was picked to be rich in actives.

Chain of Luciferin 4-monooxygenase (Photinus pyralis) (P08659 whole entry, looked up): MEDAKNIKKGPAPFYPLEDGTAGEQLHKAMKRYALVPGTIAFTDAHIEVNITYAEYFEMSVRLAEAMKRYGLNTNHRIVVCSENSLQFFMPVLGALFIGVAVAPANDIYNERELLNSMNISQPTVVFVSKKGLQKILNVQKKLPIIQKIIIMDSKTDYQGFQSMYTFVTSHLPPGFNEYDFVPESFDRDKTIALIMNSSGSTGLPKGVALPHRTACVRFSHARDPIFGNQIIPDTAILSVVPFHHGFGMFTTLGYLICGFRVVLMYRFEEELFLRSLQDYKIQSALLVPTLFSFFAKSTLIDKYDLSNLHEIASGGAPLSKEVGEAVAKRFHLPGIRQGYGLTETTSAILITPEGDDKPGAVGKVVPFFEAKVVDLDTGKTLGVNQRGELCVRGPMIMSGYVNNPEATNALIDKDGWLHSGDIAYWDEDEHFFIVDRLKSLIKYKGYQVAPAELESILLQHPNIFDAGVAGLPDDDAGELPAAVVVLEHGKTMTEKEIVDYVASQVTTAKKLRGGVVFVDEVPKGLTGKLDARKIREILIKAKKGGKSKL

This assay concerns the target Luciferin 4-monooxygenase (Photinus pyralis) (UniProt P08659). In words: qHTS profiling assay for firefly luciferase inhibitor/activator using purifed enzyme and Km concentrations of substrates (counterscreen for miR-21 project). Further: nearly all actives have a fitted effect of over 55% in size.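 On activity change, negative = inhibition: plate controls were vehicle for no effect and reference inhibitor for full effect.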 The conditions noted are these: purified FLuc, luminescence inhibition; series mostly up to 57.5 µM; activity change, negative = inhibition: at the top concentration. The text has this: MLPCN Grant: 1 R21 NS059478-01 (miR-21 grant) Assay Provider: NCGC NCGC Assay Overview: Firefly (Photinus pyralis) luciferase is one of the most commonly used transcriptional reporters for a number of reasons. It is considered one of the more dynamically responsive reporters -that is, responsive to changes in reporter transcription - as it requires no post-translational modifications and is enzymatically active directly after protein synthesis (Wood, 1998). Additionally, the half-life of the luciferase protein is short relative to other reporter-gene products (Wood, 1995). Whereas reporters with long half-lives potentially allow for increased signal due to accumulation of reporter-gene product, once accumulated in the cell, dynamic changes in reporter-gene expression may be difficult to detect(Fan and Wood, 2007; Almond et al., 2004). It has been shown that wild-type P. pyralis luciferase has a half-life of approximately […] hours in mammalian cells (Thompson et al., 1991). Firefly luciferase reporter-gene assays are also generally considered one of the most sensitive assay types (Wood, 1995; Wood, 1998). Although light produced in a bioluminescence reaction is of lower intensity than that produced during fluorescence emission, this is offset by little to no background light inherent to luminescent assays. Thus the luciferase reporter can be expressed at much lower levels than fluorescent proteins while still providing robust signal. # However, it was initially observed, in 1991, by Thompson et al., that compounds that resemble the substrates of firefly luciferase (FLuc) can act as competitive inhibitors of the enzyme, and that these compounds, upon interaction with luciferase in the cell, can actually stabilize the protein and increase its half-life. Accumulated intracellular FLuc protein can be measured as an increase in luminescence signal, upon addition of detection reagents (which contain high concentrations of FLuc substrates) commonly used in high-throughput screening. In cell-based reporter gene assays that use FLuc as the reporter gene to quantitate the potential influence of a given compound against the target biology, this apparent increase in luminescence can mistakenly be interpreted as identification of a compound that is active against the target of interest. This is the case for the miR-21 FLuc reporter gene assay used to identify inhibitors of the miR-21 pathway (PubChem AID 2289) - compounds of interest will inhibit miR-21 biogenesis/expression or activity, and are identified by causing an increase in luminescence, due to increased FLuc translation. However, FLuc inhibitory compounds that stabilize the FLuc protein will give an identical read-out, making it difficult to distinguish compounds that are active against the target from those active against FLuc. Previous profiling work to determine the prevalence of compounds that affect FLuc enzymatic activity (PubChem AID 411) identified that ~3% of the MLSMR library (then at ~72K) inhibited FLuc. […] Since the MLSMR had grown to ~350K compounds, and since it was expected that a significant percentage of compounds found active in the miR-21 FLuc assay would be FLuc inhibitors, the library was screened for activity against FLuc using a biochemical assay of purified FLuc and KM concentrations of FLuc substrates (D-luciferin and ATP).
NCGC Assay Protocol Summary: Reagents: 50mM Tris acetate, pH 7.5; 10mM Mg acetate; 10uM D-luciferin (Sigma #L9504); 10uM ATP; 0.01% Tween-20; 0.05% BSA; 10nM P. pyralis luciferase (Sigma #L9506) Control compounds used were two known firefly luciferase inhibitors (compounds (2) and (5) in Auld et al., 2010), and DMSO. […]
A general note: qHTS replaces the single test concentration by a dilution series.
For the compound `N#Cc1ccc(Cn2cc(C(=O)c3ccco3)c3ccccc32)cc1`, the Potency was 19 µM (active).
Regarding `COC(=O)C1=C(c2c(C)noc2C)C[C@@H]2CC[C@H]1N2C(=O)NCc1ccc2c(c1)OCO2`, the “activity change, negative = inhibition” value was 6.85% (inactive).
Take `COC(=O)C1=C(c2ccc(F)cc2OCc2ccccc2)C[C@@H]2CC[C@H]1N2C(=O)NCc1ccc(C(C)(C)C)cc1`: the “activity change, negative = inhibition” value was 1.61% (inactive).
On to `O=C(O)c1ccccc1NC(=O)C1C2CCC(O2)C1C(=O)O` (stereo not given), for which the “activity change, negative = inhibition” value was -1.49% (inactive).
Regarding `CCCCCn1c(=O)c(C(=O)NCc2ccccc2)c(O)c2ccccc21`, the “activity change, negative = inhibition” value was -0.847% (inactive).
On the same count and under the same terms, the same measure for `COc1ccc(C(=O)CC2C(=O)N(C)C(=O)N(C)C2=O)cc1`: -1.78% (inactive); for `O=[N+]([O-])c1ccc(C2C3C(c4ccccc4)=NC4(CCCCC4)N32)cc1` (stereo not given): 7.73% (inactive).
With `Cc1ccc(NC(=O)N(Cc2ccc3c(c2)OCO3)C2CCN(Cc3ccccc3)CC2)cc1F`, the “activity change, negative = inhibition” value is 1.32% (inactive).
Turning to `O=C1NC(=O)C(C/C=C/c2ccccc2)C(=O)N1`, the “activity change, negative = inhibition” value is -2.71% (inactive).
Still for that read-out and setting: the result for `CC1=C(C(=O)Nc2ccccc2)S(=O)(=O)CCO1` reads 2.71% (inactive); that for `CCN(CC)C(=O)c1ccc(NC(=O)c2sccc2-c2ccccc2)cc1`, -3.15% (inactive).
Turning to `O=C1NC(=O)N(c2ccccc2)C(=O)/C1=C/c1ccc([N+](=O)[O-])s1`, the Potency is 26.9 µM (active).
Turning to `Cn1c(O)c(C=NCCN2CCNCC2)c(=O)n(C)c1=O`, the “activity change, negative = inhibition” value was 5.53% (inactive).
Take `NC(=O)Cn1cc(C(=O)c2ccccc2F)c2ccccc21`: the “activity change, negative = inhibition” value is -2.49% (inactive).
Regarding `O=C(CCC(=O)N1C[C@H]2C[C@@H](C1)c1cccc(=O)n1C2)NCc1ccccc1C(F)(F)F`, the “activity change, negative = inhibition” value is -1.48% (inactive).
As for `CSC1=NP(=S)(SC)N(C)c2nc3n(c21)CCC3` (stereo not given), the “activity change, negative = inhibition” value is 2.17% (inactive).
Take `C[C@@]1([C@@H](NP(=O)(c2ccccc2)c2ccccc2)c2ccccc2)C[C@H]1CCO`: the “activity change, negative = inhibition” value was -16.7% (inactive).
As for `Cc1ccccc1N1C(=O)NC(=O)/C(=C\c2cc(C)n(C)c2C)C1=O`, the “activity change, negative = inhibition” value was 1.58% (inactive).
Regarding `Cn1cc(C(=O)OCC(=O)N2CCCC2)c2ccccc21`, the “activity change, negative = inhibition” value was -4.49% (inactive).
Consider `O=C1NC(=O)N(Cc2ccco2)C(=O)/C1=C\c1ccc(-c2ccc(F)cc2)o1`, for which the Potency was 10.7 µM (active).
Regarding `C[C@]12CC[C@H](O)C[C@H]1CC[C@@H]1C2CC[C@]2(C)[C@@H](C3=CC(=O)OC3)[C@@H](O)C[C@]12O` (stereo not given in full), the “activity change, negative = inhibition” value is 2.82% (inactive).
As to `CC(C)c1ccc(OCC(=O)N2CCCN(C)CC2)cc1`, the “activity change, negative = inhibition” value was -16.6% (inactive).
Turning to `Cn1c(O)c(C=NCCCC(=O)O)c(=O)n(C)c1=O`, the “activity change, negative = inhibition” value is 2.19% (inactive).
`O=C1NC(=O)N(c2ccc(F)cc2)C(=O)/C1=C/c1ccc2c(c1)CCCN2Cc1ccccc1`: the “activity change, negative = inhibition” value is -11.8% (inactive).
On to `CN(C)CC1CCCCC1=O` (stereo not given), for which the “activity change, negative = inhibition” value was 3.35% (inactive).
Take `CN1CCC(OC(=O)c2cccc(F)c2)CC1`: the “activity change, negative = inhibition” value was -2.03% (inactive).
The same measure, in the same setting: the result for `CCC1(C)CC(CCNCc2ccc(N(C)C)cc2)(c2ccc(F)cc2)CCO1` (stereo not given) reads -0.536% (inactive); that for `CC(C)c1c(CN(C)C(C)Cc2ccccc2)n(C)n(-c2ccccc2)c1=O` (stereo not given), -1.08% (inactive).
On to `COC(=O)C1=C(c2cccc(OCc3ccccc3)c2)C[C@@H]2CC[C@H]1N2C(=O)NCc1ccc(Br)cc1`, for which the “activity change, negative = inhibition” value was -2.45% (inactive).
With `Cn1c(O)c(C=Nc2ccc3c(c2)CCC3)c(=O)n(C)c1=O`, the Potency is 3.38 µM (active).
With `c1csc(-c2nnc(COc3ccc4c(c3)OCO4)o2)c1`, the Potency is 19 µM (active).
Regarding `COc1ccc(NC(=O)Nc2cccc3cccnc23)cc1`, the Potency is 1.9 µM (active).
In the case of `CC(C)CN1CCN(Cc2ccccc2C(F)(F)F)CC1CCO` (stereo not given), the “activity change, negative = inhibition” value was 0.0821% (inactive).
For the compound `C=CCN1C(=O)NC(=O)/C(=C/c2ccc(OCC(=O)Nc3ccc(C)cc3)cc2)C1=O`, the Potency is 21.3 µM (active).
As to `Cc1nnc(NC(=O)c2cccn(Cc3cccc(F)c3)c2=O)s1`, the “activity change, negative = inhibition” value was 2.28% (inactive).
Regarding `CC(C)Oc1ccc(NC(=O)c2cc3ccccc3o2)cc1`, the Potency was 1.51 µM (active).
`O=C(O)CCn1cc(C=C2C(=O)NC(=S)NC2=O)c(-c2cccc(Br)c2)n1`: the Potency was 21.3 µM (active).
As for `Cc1cccc(Cn2cccc(C(=O)Nc3ccc4c(c3)OCCO4)c2=O)c1`, the Potency was 15.1 µM (active).
`COC(=O)C1=C(c2ccc(C(C)=O)cc2)C[C@@H]2CC[C@H]1N2C(=O)NCCNC(C)=O`: the “activity change, negative = inhibition” value is 2.93% (inactive).
Consider `Cc1nc2ccccn2c1P(=S)(N1CCCCC1)N1CCCCC1`, for which the “activity change, negative = inhibition” value was 6.82% (inactive).
`O=c1c2ccccc2nc(/C=C/c2ccco2)n1-c1ccccc1O`: the “activity change, negative = inhibition” value was -4.89% (inactive).
As to `Cc1cc(C=C2C(=O)NC(=O)NC2=O)c(C)n1-c1ccncc1`, the “activity change, negative = inhibition” value was -19.9% (inactive).
In the case of `COC(=O)C1=C(c2ccc(-c3ccccc3)c(F)c2)C[C@@H]2CC[C@H]1N2C(=O)NCc1ccc(F)cc1`, the “activity change, negative = inhibition” value is -0.451% (inactive).
On the same count and under the same terms, the result for `COC(=O)C1=C(c2ccccc2OCc2ccccc2)C[C@@H]2CC[C@H]1N2C(=O)NCc1ccc(OC)cc1` reads 2.51% (inactive).
`COc1cccc(-c2nc3ccc(N4CCN(C)CC4)cc3[nH]2)c1`: the Potency was 0.269 µM (active).
For `CCN1C(=O)C(=Cc2c(C)n(CC(=O)NCC3CCCO3)c3ccccc23)C(=O)N(CC)C1=S` (stereo not given), the “activity change, negative = inhibition” value was -22% (inactive).
Same read-out and setting: the same measure for `CC(=O)Nc1ccc(C(=O)C(Cc2ccccc2)N(C)C)cc1` (stereo not given): 0.596% (inactive); for `O=[N+]([O-])c1cnc2ccc3ccccc3c2c1`: -4.49% (inactive).
On the same count and under the same terms, the same measure for `Cc1cc(C)cc(NC(=S)NC2CC3CCCC(C2)N3Cc2cccs2)c1` (stereo not given): -1.54% (inactive).
Take `Cc1ccccc1NC(=O)COC(=O)c1cc(C)n(C2CC2)c1C`: the “activity change, negative = inhibition” value is -2.71% (inactive).
